Reference: PubChem BioAssay AID1962 (The Scripps Research Institute Molecular Screening Center, 2009)
Among all 300,000 compounds or so, about 2,500 (0.83%) were called active.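 How the source made its calls: active means inhibition above the mean of all tested compounds plus 3 SD, set per screening campaign (cut at about 24% in these data); inactive means the rest.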 Shown is part of a subset that was picked to be rich in actives.

Test system: tRNA 2'-phosphotransferase TPT1 (Candida albicans SC5314)
Experiment: tRNA 2'-phosphotransferase blockers, C. albicans – biochemical, fluorescence polarization, primary screen (AID 1962);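 further: plate controls were DMSO alone for no effect and ferristatin control at 100 nM for full effect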
Conditions: recombinant caTPT1, FP RNA substrate dephosphorylation; at 5 µM; hits give high values

Structure (SMILES) | inhibition
CCOC(=O)c1sc(=NC(=O)c2ccc(Br)cc2)n(C)c1C | -2.11% (inactive)
O=C(Nc1ccccc1Cl)/C(Cl)=C(\Cl)S(=O)c1ccccc1 (stereo not given) | -2.57% (inactive)
Cc1cccn2c(=O)c(/C=C3\SC(=S)N(CC(C)C)C3=O)c(NCCCOC(C)C)nc12 | 63.5% (active)
Cc1cs/c(=N\N=C\c2ccc(O)cc2)n1Cc1ccco1 | 2.86% (inactive)
C#CCOCCOCCOCCNc1nc(N2CCN(C(=O)CCCCCCCCCCNC(=O)[C@H](CCCCN)n3cc(C)nn3)CC2)nc(N2CCN(C(=O)CCCCCCCCCCNC(=O)[C@H](CO)n3cc(CCCSC)nn3)CC2)n1 | 0.52% (inactive)
COc1ccc(/C=C2\SC(=O)N(CCC(=O)NC3CCS(=O)(=O)C3)C2=O)cc1 (stereo not given) | -0.19% (inactive)
COc1ccc(CNC(=O)CCN2C(=O)c3ccccc3C2=O)cc1 | -3.69% (inactive)
COC(=O)Cc1[nH]n(-c2nc3ccccc3s2)c(=O)c1C(C)=Nc1ccc(OC)cc1 | 1.09% (inactive)
COc1cccc(OC)c1C(=O)Nc1sc2c(c1C(N)=O)CCCC2 | -0.1% (inactive)
CN(C)Cc1c(C(=O)N/N=C/c2ccccc2OCc2ccc(F)cc2)nnn1-c1nonc1N | 2.3% (inactive)
COc1ccc(CC2c3cc(OC)c(OC)cc3CC[N+]2(C)CCC(=O)OCCCCCOC(=O)CC[N+]2(C)CCc3cc(OC)c(OC)cc3C2Cc2ccc(OC)c(OC)c2)cc1OC (stereo not given) | 0% (inactive)
CC(C)c1ccc(Nc2nnc(SCC(=O)c3nnc(-c4ccccc4)o3)s2)cc1 | 42% (active)
CCC(c1nnnn1Cc1ccccc1)N(Cc1cc2cc(OC)ccc2[nH]c1=O)CC1CCCO1 (stereo not given) | -1.86% (inactive)
CCOC(=O)CNC(=O)/C(=C\c1ccc(F)cc1)NC(=O)c1ccccc1 | -8.38% (inactive)
Cc1ccc([C@@H]2CC=C(C(=O)O)[C@H](c3cccc(Cl)c3)N2S(=O)(=O)c2ccc(C)cc2)cc1 | -3.07% (inactive)
Cc1c(-c2ccccc2)cn2c1-c1ccc(C)n1CC2 | 49% (active)
CC1=C(C(=O)OC2CCCCC2)C(c2ccccc2F)NC(=O)N1 (stereo not given) | 1.28% (inactive)
CCC(C)Sc1nc(C)nc2c1c(=O)n(C)c(=O)n2C (stereo not given) | -1.63% (inactive)
CCCCCCc1cc2cc(-c3nnc(-c4ccccc4)o3)c(=O)oc2cc1O | 133% (active)
Cc1ccc(Nc2ccc(C(N)=O)cc2[N+](=O)[O-])cc1 | -0.98% (inactive)
COCC(=O)Nc1c(I)c(C(=O)NCC(O)CO)c(I)c(C(=O)N(C)CC(O)CO)c1I (stereo not given) | 1.86% (inactive)
CCN(CC)P(=O)(Nc1ccc(SC(F)F)cc1)c1ccc(N(C)C)cc1NC(=O)c1ccco1 (stereo not given) | -3.15% (inactive)
O=C(/C(=C/c1cccc(Cl)c1)c1nc2ccccc2[nH]1)c1ccccc1 | 6.55% (inactive)

Structure (SMILES) | inhibition
CCOC(=O)/C(C#N)=C/c1ccc(OCC(=O)Nc2ccccc2)c(OC)c1 | -2.78% (inactive)
Cc1ccc(C)c2[nH]c(=O)c(CCNC(=O)c3cccs3)cc12 | -3.33% (inactive)
COc1ccc(N2CC(C)Cn3c2nc2c3c(=O)n(Cc3ccccc3F)c(=O)n2C)c(OC)c1 (stereo not given) | 1.36% (inactive)
Cc1ccc(C(=O)C(=S)N2CCOCC2)cc1 | 0.27% (inactive)
CCOC(=O)[C@H]1[C@H]2COc3ccc(OC)cc3[C@@H]2N2C(=O)c3ccc(F)cc3NC(=O)[C@@]12C | 0.85% (inactive)
C#CCOCCOCCOCCNc1nc(N2CCN(C(=O)Cn3cc(CCCCN)nn3)CC2)nc(N2CCN(C(=O)[C@H](CCCCN)n3cc(CCC(=O)O)nn3)CC2)n1 | -1.83% (inactive)
CCCc1nc2c(C)cc(-c3nc4ccccc4n3C)cc2n1Cc1ccc(-c2ccccc2C(=O)O)cc1 | 1.15% (inactive)
COc1ccc(C2=NN(C(=O)c3cccnc3)C(c3ccccc3)C2)cc1 (stereo not given) | 3.29% (inactive)
N#CC(C#N)=CN=c1ccn(Cc2ccc(Cl)cc2Cl)cc1 | 0.38% (inactive)
CC(=O)N1c2ccccc2N(Cc2ccc([N+](=O)[O-])cc2)C(=O)C1(C)C | 9.11% (inactive)
Cc1ccc(N=C2NC(=O)/C(=C/C=C/c3ccco3)S2)cc1C | 25.4% (active)
Cc1ccc2cc(/C=N/Nc3ccc(C(=O)O)cc3)c(Cl)nc2c1 | 24.6% (active)
COc1ccc(/C=C2\SC(=S)N(CCC(=O)Nc3ccccn3)C2=O)cc1OC | 1.07% (inactive)
O=C(NCCCN1CCOCC1)c1cnn2c(-c3ccccc3)cc(-c3ccccc3)nc12 | -0.23% (inactive)
CCOC(=O)c1c(CC(C)C)csc1/N=C/C1=C(O)CCCC1=O | 98.3% (active)
CCOC(=O)/C=c1\s/c(=C\c2ccc(C#N)cc2)c(=O)n1CC(=O)Nc1cccc(C)c1C | 1.41% (inactive)
CCN(CC)CCNc1nc(-c2ccc(OC(F)F)cc2)c(C)s1 | -0.49% (inactive)
N#C/C=C(/c1ccc(F)cc1)N1CCOCC1 | -0.18% (inactive)
CC(C)(C)C(=O)Nc1ccc(C(=O)N/N=C/c2ccccc2OC(=O)c2ccc(Cl)cc2Cl)cc1 | -2.72% (inactive)
Nc1nonc1-n1nnc(C(=O)N/N=C/c2cc(Br)ccc2O)c1CSC1=NCCS1 | 24.7% (active)
Cc1ccc2c(c1)N(CC(=O)N1CCOCC1)C(=O)CO2 | 1.05% (inactive)
COc1cc(/C=C(\C#N)c2nc3ccccc3[nH]2)ccc1O | 96.4% (active)
CCC(c1nnnn1Cc1ccco1)N(Cc1cc2cc(OC)ccc2[nH]c1=O)C1CCCCC1 (stereo not given) | 38.4% (active)

Structure (SMILES) | inhibition
COc1cccc(OC)c1C(=O)Nc1ccc2c(c1)n(C)c(=O)n2C | -1.47% (inactive)
Cc1ccc(N=Cc2c(O)cc(C)oc2=O)c(C)c1 | 9.41% (inactive)
CCCNC(=S)N1CCC(NC(=O)c2ccc(OC)cc2)CC1 | 3.14% (inactive)
CN(C)c1ccc(/C=N\S(=O)(=O)c2ccccc2)cc1 | 0.48% (inactive)
COc1ccc(CN(C)C(=S)Nc2ccc(Cl)cc2Cl)cc1 | -3.43% (inactive)
CC1CCCCC1NC(=O)CSc1nnc(-c2ccncc2)n1CCCN(C)C (stereo not given) | -2.27% (inactive)
CN1C(=O)/C(=C/C=C2\SCCN2C)OC1=S | 124% (active)
CN(C)c1ccc(-n2cccc2/C=C2/SC(=Nc3ccc(F)cc3)NC2=O)cc1 | 0.75% (inactive)
COc1ccc2cc(C(=O)C3CCCN(C(=O)c4sc(C)nc4C)C3)ccc2c1 (stereo not given) | -0.57% (inactive)
COc1ccc(-n2c(C)cc(C(=O)CN3C(=O)NC4(CCc5ccccc54)C3=O)c2C)cc1 (stereo not given) | -8.74% (inactive)
O=C1CN(C(=O)c2ccccc2F)C(c2ccc(F)cc2)c2cc(F)ccc2N1 (stereo not given) | 0.25% (inactive)
COc1ccccc1/C=N/Nc1nc(C)c(C(C)=O)s1 | 28% (active)
COc1ccc(NC(=O)CN(C)C(=O)c2ccc(COc3ccccc3)o2)cc1 | 1.15% (inactive)
CN(C)C(=O)N=NC(=O)N(C)C | -3.37% (inactive)
CCOc1ccc(NC(=O)c2ccc(NC(=O)C3CCCO3)cc2)cc1 (stereo not given) | 1.62% (inactive)
COc1ccc(/C=C(/NC(=O)c2ccc(C)cc2)c2nc3ccccc3[nH]2)cc1OC | -0.67% (inactive)
CC(=O)Oc1ccc(N(C(C)=O)S(=O)(=O)c2ccc3ccccc3c2)cc1Br | -2.05% (inactive)
CCCOc1ccc(Cc2c(O)nc(SC)[nH]c2=O)cc1C | 1.03% (inactive)
CC(C)(C)c1ccc(/C=C2\Oc3c(ccc(O)c3CN3CCN(CCO)CC3)C2=O)cc1 | 33.2% (active)
CN1C/C(=C/c2cccs2)C(=O)/C(=C\c2cccs2)C1 | -2.84% (inactive)
COC(=O)Cn1cnc2scc(-c3ccc(C)c(C)c3)c2c1=O | 1.3% (inactive)
CC1=NN(c2ccccc2)C(=O)C1C(=O)c1ccc([N+](=O)[O-])cc1 (stereo not given) | 0.3% (inactive)
Cc1cc(/C=C2/C(=N)N3C(=NC2=O)SN=C3S(C)(=O)=O)c(C)n1-c1ccccc1 | 4.75% (inactive)

Structure (SMILES) | inhibition
NS(=O)(=O)c1cccc(NC(=O)CN2CCCc3ccccc32)c1 | 14.5% (inactive)
CC(C)CN1CCNC(=O)C1CC(=O)N(C)CC1CCOCC1 (stereo not given) | -5.14% (inactive)
CC[n+]1cc(C)ccc1/C=C/c1ccc(N(C)C)cc1 | 29.6% (active)
CCOc1cc(NC(=O)c2ccccc2C(=O)O)c(OCC)cc1NC(=O)c1ccccc1F | 2.36% (inactive)
CCOc1ccc(CNC(=O)C2CCCN(c3nnc(C)c4c(C)n(-c5ccccc5)nc34)C2)cc1 (stereo not given) | 1.81% (inactive)
COc1cc(/C=C2\C(=N)N3N=C(CC(=O)N4CCOCC4)SC3=NC2=O)cc(OC)c1OC | 1.57% (inactive)
CC[N+](C)(CC)CCC[n+]1c(-c2ccccc2)c2cc(N)ccc2c2ccc(N)cc21 | -27.7% (inactive)
C#CCOc1ccc(/C=C2/C(=O)NN(c3ccccc3)C2=O)cc1OC | 0.28% (inactive)
COc1ccccc1C1SCCN1C(=O)c1ccc([N+](=O)[O-])cc1 (stereo not given) | 1.69% (inactive)
CN1CCN(Cc2nc3cc(NC(=O)COc4ccc([N+](=O)[O-])cc4)ccc3n2C)CC1 | -2.77% (inactive)
CN1C(=O)/C(=C/c2ccco2)SC1=Nc1cccc(C(=O)O)c1 | -0.91% (inactive)
CC[C@H]1CN2CCc3cc(OC)c(OC)cc3[C@@H]2C[C@@H]1C[C@H]1NCCc2cc(OC)c(OC)cc21 | 3.04% (inactive)
CC(NC(=S)Nc1ccccc1)C(c1cccs1)N1CCOCC1 (stereo not given) | -0.68% (inactive)
NC(=O)c1cc2ccccc2o/c1=N/NC(=O)c1cccc(F)c1 | -1.51% (inactive)
CN(c1ccc(OCC(=O)OCC(=O)Nc2cccc([N+](=O)[O-])c2)cc1)S(=O)(=O)c1ccc(F)cc1 | -1.05% (inactive)
CCN1/C(=C/c2ccc3ccc(C)cc3[n+]2CC)Sc2ccccc21 | 49.5% (active)
O=C1NC(=O)C2C1C(c1ccc([N+](=O)[O-])cc1)=NN2Cc1ccccc1 (stereo not given) | 32.4% (active)
COc1ccc(C2=NN(C(C)=O)C(c3ccccc3)C2)cc1 (stereo not given) | -4.9% (inactive)
Cc1ccc2nc(/C(C#N)=C\c3ccc(OC(=O)c4cccs4)cc3)[nH]c2c1 | 4.21% (inactive)
COc1ccc2ccccc2c1CNc1nnnn1C | -1.06% (inactive)
Cn1ccc(=NC=C(C#N)C#N)c2ccccc21 | 25.3% (active)
